What follows are sequences tested against SLC6A11 (assay: pooled miR-30 sensor sort-seq; sequence = guide strand). Settings: shRNA.
Further: reference of the scale not given here.

**Q.** For TAGAACTTGATGCCCTCTGAGG, which sensor-assay potency score (higher = more potent) is on record?
**A.** Its sensor-assay potency score (higher = more potent) is -1.22.

**Q.** How did the sensor-assay potency score (higher = more potent) turn out when TTAACTGTCACCATCCGTGGGC was run?
**A.** Its sensor-assay potency score (higher = more potent) is 0.397.

**Q.** Which sensor-assay potency score (higher = more potent) does the source give for TTCACTTGTGAACTGCCCCAGA here?
**A.** Its sensor-assay potency score (higher = more potent) is -0.108.

**Q.** How did the sensor-assay potency score (higher = more potent) turn out when TTCAATGTTATCATAGAACCGG was run?
**A.** Its sensor-assay potency score (higher = more potent) is -0.488.

**Q.** TCATTAACTGTCACCATCCGTG was tested. Which sensor-assay potency score (higher = more potent) did it give?
**A.** Its sensor-assay potency score (higher = more potent) is -0.565.

**Q.** Which sensor-assay potency score (higher = more potent) does the source give for TAGGAGAAAAAGATCTGCGTTC here?
**A.** The sensor-assay potency score (higher = more potent) was -0.00212.

**Q.** Which sensor-assay potency score (higher = more potent) does the source give for TAGGAGATAACAGACAAGGCTA here?
**A.** Its sensor-assay potency score (higher = more potent) is 0.294.

**Q.** Which sensor-assay potency score (higher = more potent) does the source give for TACAAGTAGAACTTGATGCCCT here?
**A.** Its sensor-assay potency score (higher = more potent) is 0.00476.

**Q.** Which sensor-assay potency score (higher = more potent) does the source give for TTATCATAGAACCGGTTGCTTC here?
**A.** Its sensor-assay potency score (higher = more potent) is -1.38.

**Q.** Which sensor-assay potency score (higher = more potent) does the source give for TCAATGTTATCATAGAACCGGT here?
**A.** Its sensor-assay potency score (higher = more potent) is -0.663.

**Q.** With TTCTGCAGAGACACATGGCTGT as the sequence, how does the sensor-assay potency score (higher = more potent) read?
**A.** Its sensor-assay potency score (higher = more potent) is 0.541.

**Q.** How did the sensor-assay potency score (higher = more potent) turn out when ATAATTGTTATAACTTCCCAGA was run?
**A.** Its sensor-assay potency score (higher = more potent) is -0.808.

These sequences were tested against SLC6A17 in the same assay as above. Settings: shRNA.

**Q.** How did the sensor-assay potency score (higher = more potent) turn out when TTGTCCTGCTTATTGTAGCTGG was run?
**A.** The sensor-assay potency score (higher = more potent) was -0.728.

**Q.** TTGTAGGACACGGAGAGGGTGT was tested. Which sensor-assay potency score (higher = more potent) did it give?
**A.** The sensor-assay potency score (higher = more potent) was -0.674.

**Q.** With TATAGTAGAGTGTCTCTCCTGG as the sequence, how does the sensor-assay potency score (higher = more potent) read?
**A.** Its sensor-assay potency score (higher = more potent) is 0.772.

**Q.** How did the sensor-assay potency score (higher = more potent) turn out when TTCTCGACCACACACTTCTCAT was run?
**A.** Its sensor-assay potency score (higher = more potent) is -1.03.

**Q.** With TACTGCAGCTTACTGTTCCAGG as the sequence, how does the sensor-assay potency score (higher = more potent) read?
**A.** The sensor-assay potency score (higher = more potent) was -0.506.

From the OligoGym collection
